Records with an inconclusive call do not appear. For part of these data: Results with a measured potency or affinity are listed apart. Calls of active or inactive are those of the source. Unless noted, how the calls were made is not given here.
How the values were obtained:
[1] = Ebola virus entry assay, green fluorescence channel
[2] = Ebola virus entry assay, blue channel fluorescence
[3] = Ebola virus entry assay, ratio channel
[4] = Ebola virus entry assay, reporter ratio channel; Channel type: primary
[5] = Ebola virus entry assay, blue channel (ratio component)
[6] = qHTS assay for measurement of the activity of small molecule inhibitors on Zika virus induced Caspase-3 activity in human iPSC derived neural progenitor cells (hNPCs) (AID 1224857; active means well fitted inhibition curve with a large enough effect; further: % of control where 0% means no effect; nearly all actives have a fitted effect of over 65% in size); conditions: hNPCs ZIKV-induced caspase-3/7, Caspase-Glo luminescence, 6 h; series mostly up to 45.7 µM
Outline: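 Percent inhibition of virus-induced caspase-3/7 luminescence (Caspase-Glo), scaled between uninfected cells and Zika-infected cells. hNPCs received compound 1 hr before ZIKV at 2 FFU/cell, with 6 hours infection at 37 C.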

[7] = qHTS assay for measurement of the activity of small molecule inhibitors on Zika virus induced Caspase-3 activity in human astrocytoma cells (AID 1224859; active means well fitted inhibition curve with a large enough effect;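 further: plate controls were ZIKV-infected untreated cells for no effect and uninfected cells for full effect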); conditions: SNB-19 ZIKV-induced caspase-3/7, luminescence, 6 h; series mostly up to 45.7 µM
Outline: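 Luminescent caspase-3/7 read-out (30 min reagent, room temperature) in human SNB-19 cells infected 6 h with ZIKV (2 FFU/cell) after 1 h compound pre-incubation; Data were normalised to uninfected and infected wells.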
Wherever efficacy is given: 0% is about no effect.

COP(=S)(OC)Oc1ccc(S(N)(=O)=O)cc1
inactive: efficacy [1] -39.4% | outcome [2] | outcome [3] | outcome [4] | outcome [5] | Potency [6] | outcome [7]

O=C(Cn1ccnc1[N+](=O)[O-])NCCO
inactive: efficacy [1] -27.8% | outcome [2] | outcome [3] | outcome [4] | outcome [5]

CCCCCOc1ccccc1/C(=C\SC)n1ccnc1
inactive: efficacy [1] 106% | outcome [2] | outcome [3] | outcome [4] | outcome [5]

CC#C[C@]1(O)CC[C@H]2[C@@H]3C[C@H](C)C4=CC(=O)CC[C@]4(C)[C@H]3CC[C@@]21C
inactive: efficacy [1] 83.4% | outcome [2] | outcome [3] | outcome [5] | Potency [6] | outcome [7]
active: AC50 [4] 39.8 µM

CC(Cc1ccccc1)NCc1ccccc1Cl (stereo not drawn)
inactive: efficacy [1] -110% | Potency [6] | outcome [7]
active: AC50 [2] 14.1 µM | AC50 [3] 14.1 µM | AC50 [4] 14.1 µM

CC(C)(C)CC(=O)OCC(=O)[C@@]1(O)CC[C@H]2[C@@H]3CCC4=CC(=O)C=C[C@]4(C)[C@H]3[C@@H](O)C[C@@]21C
inactive: efficacy [1] 47.7% | outcome [2] | outcome [3] | outcome [5]
active: AC50 [4] 28.2 µM

O=Cc1ccccc1C=O
inactive: efficacy [1] -22.6% | outcome [2] | outcome [3] | outcome [4] | outcome [5]

CCOC(=O)OCC/C(SC(=O)OCC)=C(\C)N(C=O)Cc1cnc(C)nc1N
inactive: efficacy [1] 26.7% | outcome [2] | outcome [3] | outcome [4] | outcome [5]

CC(N)C(=O)OC(C)(C)Cc1ccc(Cl)cc1 (stereo not drawn)
inactive: efficacy [1] 77% | Potency [6]
active: AC50 [2] 15.8 µM | AC50 [3] 14.1 µM | AC50 [4] 14.1 µM

Nc1c2c(nc3ccccc13)CCCC2O (stereo not drawn)
inactive: efficacy [1] 42.6% | outcome [2] | outcome [3] | outcome [4] | outcome [5]

C[C@@H]1CCN(C(=O)[C@H](CCCN=C(N)N)NS(=O)(=O)c2cccc3c2NC[C@H](C)C3)[C@@H](C(=O)O)C1
inactive: efficacy [1] -39.7% | outcome [2] | outcome [3] | outcome [4] | outcome [5]

Cc1nc2ccccc2c(=O)n1-c1ccccc1Cl
active: AC50 [3] 20 µM | AC50 [4] 20 µM
inactive: efficacy [1] 30.7% | outcome [2] | outcome [5] | Potency [6] | outcome [7]

CC1COC2(c3ccccc3Cl)c3cc(Cl)ccc3NC(=O)CN12 (stereo not drawn)
inactive: efficacy [1] 68% | Potency [6] | outcome [7]
active: AC50 [2] 28.2 µM | AC50 [3] 28.2 µM | AC50 [4] 28.2 µM

Cc1ccc([N+](=O)[O-])[c]2c1[O][Hg]2
inactive: efficacy [1] -177% | Potency [6]
active: AC50 [2] 1.78 µM | AC50 [3] 0.708 µM | AC50 [4] 0.708 µM

Nc1ccc2c(c1)CN1C(=O)c3ccccc3C1=N2
inactive: efficacy [1] 64.3% | outcome [2] | outcome [3] | outcome [4] | outcome [5]

Nc1ccc(C(=O)N2CC3CC(CN(Cc4ccccc4)C3)C2)cc1
active: AC50 [4] 31.6 µM
inactive: efficacy [1] 68.8% | outcome [2] | outcome [3] | outcome [5]

CC1=C(C)C(=O)C(CCCCC#CCCCC#CCO)=C(C)C1=O
inactive: efficacy [1] 49.4% | outcome [2] | outcome [3] | outcome [4] | outcome [5]

— PubChem BioAssay (NCATS)
